The values below come from ChEMBL document CHEMBL1961873, “Compounds: GSK PKIS; Assays: Nanosyn kinase panel” (2012).

Assay [1] addresses High affinity nerve growth factor receptor (Homo sapiens) (UniProt P04629). To be noted: at 1 µM.
The target of assay [2] is BDNF/NT-3 growth factors receptor (Homo sapiens) (UniProt Q16620). Particulars: at 0.1 µM.
For assay [3] the target is unchanged. Particulars: at 1 µM.
For assay [4], the target named is NT-3 growth factor receptor (Homo sapiens) (UniProt Q16288). Particulars: at 0.1 µM.
The target is the same in assay [5]. To be noted: at 1 µM.
Assay [6] addresses T1, Tyrosine-protein kinase TXK (Homo sapiens) (UniProt P42681).
T1 sequence (whole entry): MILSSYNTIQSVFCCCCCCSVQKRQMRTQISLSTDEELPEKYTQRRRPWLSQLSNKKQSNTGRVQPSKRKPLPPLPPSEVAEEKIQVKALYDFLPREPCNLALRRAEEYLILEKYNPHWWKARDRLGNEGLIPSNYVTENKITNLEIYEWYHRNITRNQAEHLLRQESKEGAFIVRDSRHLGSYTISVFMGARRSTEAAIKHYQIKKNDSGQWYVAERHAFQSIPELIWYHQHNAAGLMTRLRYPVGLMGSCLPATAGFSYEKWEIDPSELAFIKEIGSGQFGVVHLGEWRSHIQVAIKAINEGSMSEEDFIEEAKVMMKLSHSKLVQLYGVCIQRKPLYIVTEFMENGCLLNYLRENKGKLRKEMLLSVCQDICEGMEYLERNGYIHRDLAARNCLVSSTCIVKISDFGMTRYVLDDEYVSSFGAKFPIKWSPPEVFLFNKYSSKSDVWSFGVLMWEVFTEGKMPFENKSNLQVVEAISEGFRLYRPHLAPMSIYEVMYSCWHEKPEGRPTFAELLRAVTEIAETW
Particulars: at 0.1 µM.

In assay [7] the target is T1, Tyrosine-protein kinase TXK (Homo sapiens). Particulars: at 1 µM.
Assay [8] addresses Non-receptor tyrosine-protein kinase TYK2 (Homo sapiens) (UniProt P29597). To be noted: at 0.1 µM.
In assay [9] the target is T2, Dual specificity protein kinase TTK (Homo sapiens) (UniProt P33981).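 Also: reported figures are mean TTK inhibition at 1 µM.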
T2 sequence (whole entry): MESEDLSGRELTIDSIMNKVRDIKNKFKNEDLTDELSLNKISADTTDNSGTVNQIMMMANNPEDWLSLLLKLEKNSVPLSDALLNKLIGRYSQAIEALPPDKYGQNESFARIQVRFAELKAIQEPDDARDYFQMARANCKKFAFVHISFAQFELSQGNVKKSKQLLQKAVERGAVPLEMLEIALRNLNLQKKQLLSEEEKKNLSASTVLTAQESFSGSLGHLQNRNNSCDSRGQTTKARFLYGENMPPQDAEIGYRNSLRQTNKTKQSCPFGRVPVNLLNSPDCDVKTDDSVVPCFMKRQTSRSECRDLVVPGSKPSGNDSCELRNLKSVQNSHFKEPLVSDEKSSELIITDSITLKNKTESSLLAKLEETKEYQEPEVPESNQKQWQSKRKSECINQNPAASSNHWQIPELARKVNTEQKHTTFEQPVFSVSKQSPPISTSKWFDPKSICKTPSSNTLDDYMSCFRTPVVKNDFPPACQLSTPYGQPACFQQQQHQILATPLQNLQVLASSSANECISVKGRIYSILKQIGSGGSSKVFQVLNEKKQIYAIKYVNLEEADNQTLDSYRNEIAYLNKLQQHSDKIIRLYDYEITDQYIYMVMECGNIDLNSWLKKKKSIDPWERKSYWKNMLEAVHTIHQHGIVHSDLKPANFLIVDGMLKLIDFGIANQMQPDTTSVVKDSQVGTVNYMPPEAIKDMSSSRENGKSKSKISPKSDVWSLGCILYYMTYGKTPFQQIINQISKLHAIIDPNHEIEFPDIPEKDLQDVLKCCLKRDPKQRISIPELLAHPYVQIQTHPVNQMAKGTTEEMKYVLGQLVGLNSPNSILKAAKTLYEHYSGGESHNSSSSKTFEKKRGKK
Particulars: at 1 µM.

The target of assay [10] is T3, Aurora kinase A (Homo sapiens) (UniProt O14965).
T3 sequence (whole entry): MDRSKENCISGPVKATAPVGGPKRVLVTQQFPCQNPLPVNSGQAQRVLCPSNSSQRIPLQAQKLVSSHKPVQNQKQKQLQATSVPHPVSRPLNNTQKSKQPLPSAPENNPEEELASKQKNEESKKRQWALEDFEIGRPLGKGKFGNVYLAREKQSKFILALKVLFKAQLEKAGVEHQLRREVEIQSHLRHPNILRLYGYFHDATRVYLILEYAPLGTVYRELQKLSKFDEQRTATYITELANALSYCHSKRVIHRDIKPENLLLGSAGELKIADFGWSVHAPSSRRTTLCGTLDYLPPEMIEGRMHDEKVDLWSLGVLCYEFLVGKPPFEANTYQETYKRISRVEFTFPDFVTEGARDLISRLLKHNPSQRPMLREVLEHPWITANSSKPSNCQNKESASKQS
To be noted: at 0.1 µM.

The target of assay [11] is T3, Aurora kinase A (Homo sapiens). To be noted: at 1 µM.
In assay [12] the target is Aurora kinase B (Homo sapiens) (UniProt Q96GD4). Particulars: at 0.1 µM.
Assay [13] shares this target. To be noted: at 1 µM.
Assay [14] addresses T4, Aurora kinase C (Homo sapiens) (UniProt Q9UQB9).
T4 sequence (whole entry): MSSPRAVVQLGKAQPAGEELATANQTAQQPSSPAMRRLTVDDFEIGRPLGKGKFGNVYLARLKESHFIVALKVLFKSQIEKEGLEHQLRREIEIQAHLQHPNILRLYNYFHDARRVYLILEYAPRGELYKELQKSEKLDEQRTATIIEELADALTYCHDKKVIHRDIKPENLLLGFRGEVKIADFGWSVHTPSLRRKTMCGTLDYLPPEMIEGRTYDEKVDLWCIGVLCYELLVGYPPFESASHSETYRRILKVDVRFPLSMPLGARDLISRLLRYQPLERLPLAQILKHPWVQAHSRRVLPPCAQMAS
Particulars: at 0.1 µM.

The target in assay [15] is T4, Aurora kinase C (Homo sapiens). To be noted: at 1 µM.
Assay [16] has as its target Serine/threonine-protein kinase 10 (Homo sapiens) (UniProt O94804). To be noted: at 0.1 µM.
Assay [17] shares this target. To be noted: at 1 µM.
Assay [18] addresses T5, Mitogen-activated protein kinase kinase kinase kinase 2 (Homo sapiens) (UniProt Q12851).
T5 sequence (whole entry): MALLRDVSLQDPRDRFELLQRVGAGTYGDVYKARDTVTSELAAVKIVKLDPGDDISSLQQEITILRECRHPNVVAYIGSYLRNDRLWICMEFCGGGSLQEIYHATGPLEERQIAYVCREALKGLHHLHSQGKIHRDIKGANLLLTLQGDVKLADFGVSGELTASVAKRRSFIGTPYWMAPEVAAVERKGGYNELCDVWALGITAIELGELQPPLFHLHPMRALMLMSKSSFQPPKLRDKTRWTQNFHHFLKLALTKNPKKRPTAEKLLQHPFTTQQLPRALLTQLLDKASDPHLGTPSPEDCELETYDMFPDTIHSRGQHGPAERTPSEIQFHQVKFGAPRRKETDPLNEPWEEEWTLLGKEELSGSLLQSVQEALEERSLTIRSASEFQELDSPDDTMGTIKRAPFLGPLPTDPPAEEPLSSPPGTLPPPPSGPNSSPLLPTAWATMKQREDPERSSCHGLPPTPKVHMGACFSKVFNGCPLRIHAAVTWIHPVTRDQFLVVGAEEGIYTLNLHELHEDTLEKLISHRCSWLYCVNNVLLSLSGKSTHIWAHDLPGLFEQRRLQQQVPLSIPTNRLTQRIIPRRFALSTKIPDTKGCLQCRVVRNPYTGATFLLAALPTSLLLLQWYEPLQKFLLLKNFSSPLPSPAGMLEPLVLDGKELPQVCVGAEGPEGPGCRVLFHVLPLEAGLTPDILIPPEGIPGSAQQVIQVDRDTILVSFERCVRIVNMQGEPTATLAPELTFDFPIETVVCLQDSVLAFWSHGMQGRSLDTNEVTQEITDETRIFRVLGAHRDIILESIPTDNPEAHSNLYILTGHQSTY
Particulars: at 0.1 µM.

The target of assay [19] is T5, Mitogen-activated protein kinase kinase kinase kinase 2 (Homo sapiens). To be noted: at 1 µM.
The target of assay [20] is Mitogen-activated protein kinase kinase kinase kinase 4 (Homo sapiens) (UniProt O95819). Particulars: at 0.1 µM.
Chain of Mitogen-activated protein kinase kinase kinase kinase 4 (Homo sapiens) (O95819 2-1239 limits assumed): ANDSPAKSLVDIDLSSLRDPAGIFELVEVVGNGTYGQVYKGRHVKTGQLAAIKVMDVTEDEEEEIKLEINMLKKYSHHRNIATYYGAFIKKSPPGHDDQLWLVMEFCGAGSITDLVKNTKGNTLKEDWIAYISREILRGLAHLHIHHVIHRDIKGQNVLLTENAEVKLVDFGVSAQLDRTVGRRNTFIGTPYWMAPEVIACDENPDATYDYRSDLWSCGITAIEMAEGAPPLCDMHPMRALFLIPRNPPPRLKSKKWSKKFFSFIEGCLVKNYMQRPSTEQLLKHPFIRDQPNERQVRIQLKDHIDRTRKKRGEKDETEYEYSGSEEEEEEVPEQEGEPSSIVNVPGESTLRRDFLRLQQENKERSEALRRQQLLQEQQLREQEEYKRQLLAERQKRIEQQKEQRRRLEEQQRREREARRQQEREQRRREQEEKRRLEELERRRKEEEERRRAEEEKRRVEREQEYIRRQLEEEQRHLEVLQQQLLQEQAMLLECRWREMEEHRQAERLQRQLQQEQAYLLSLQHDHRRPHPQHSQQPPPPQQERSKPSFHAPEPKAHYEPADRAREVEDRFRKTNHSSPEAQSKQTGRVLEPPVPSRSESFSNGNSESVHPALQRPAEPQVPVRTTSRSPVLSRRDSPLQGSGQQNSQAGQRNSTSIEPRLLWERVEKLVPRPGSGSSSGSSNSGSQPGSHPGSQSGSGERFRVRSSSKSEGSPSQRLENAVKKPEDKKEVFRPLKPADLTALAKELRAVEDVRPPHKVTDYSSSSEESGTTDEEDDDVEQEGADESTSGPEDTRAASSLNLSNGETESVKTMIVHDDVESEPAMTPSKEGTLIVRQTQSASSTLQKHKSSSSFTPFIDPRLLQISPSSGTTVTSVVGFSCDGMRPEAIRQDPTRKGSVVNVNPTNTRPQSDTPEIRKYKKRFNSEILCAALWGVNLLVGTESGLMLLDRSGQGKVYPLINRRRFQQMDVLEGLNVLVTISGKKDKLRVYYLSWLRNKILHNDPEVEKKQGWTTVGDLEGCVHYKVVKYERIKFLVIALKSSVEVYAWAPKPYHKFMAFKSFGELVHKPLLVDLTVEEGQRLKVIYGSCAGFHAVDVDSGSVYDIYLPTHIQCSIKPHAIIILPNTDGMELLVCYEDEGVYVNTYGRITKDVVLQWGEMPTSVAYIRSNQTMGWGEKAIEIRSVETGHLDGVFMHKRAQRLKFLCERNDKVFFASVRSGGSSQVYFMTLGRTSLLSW

Chain of Aurora kinase B (Homo sapiens) (Q96GD4 whole entry): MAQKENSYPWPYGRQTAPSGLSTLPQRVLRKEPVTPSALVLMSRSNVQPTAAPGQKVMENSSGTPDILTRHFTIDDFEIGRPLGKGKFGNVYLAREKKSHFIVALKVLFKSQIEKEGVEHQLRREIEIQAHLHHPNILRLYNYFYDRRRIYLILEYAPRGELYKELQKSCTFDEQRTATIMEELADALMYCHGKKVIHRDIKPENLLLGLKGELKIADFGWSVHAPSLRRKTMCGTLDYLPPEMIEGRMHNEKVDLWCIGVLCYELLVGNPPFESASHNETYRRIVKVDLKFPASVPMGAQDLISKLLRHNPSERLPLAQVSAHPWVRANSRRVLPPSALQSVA
Chain of Non-receptor tyrosine-protein kinase TYK2 (Homo sapiens) (P29597 whole entry): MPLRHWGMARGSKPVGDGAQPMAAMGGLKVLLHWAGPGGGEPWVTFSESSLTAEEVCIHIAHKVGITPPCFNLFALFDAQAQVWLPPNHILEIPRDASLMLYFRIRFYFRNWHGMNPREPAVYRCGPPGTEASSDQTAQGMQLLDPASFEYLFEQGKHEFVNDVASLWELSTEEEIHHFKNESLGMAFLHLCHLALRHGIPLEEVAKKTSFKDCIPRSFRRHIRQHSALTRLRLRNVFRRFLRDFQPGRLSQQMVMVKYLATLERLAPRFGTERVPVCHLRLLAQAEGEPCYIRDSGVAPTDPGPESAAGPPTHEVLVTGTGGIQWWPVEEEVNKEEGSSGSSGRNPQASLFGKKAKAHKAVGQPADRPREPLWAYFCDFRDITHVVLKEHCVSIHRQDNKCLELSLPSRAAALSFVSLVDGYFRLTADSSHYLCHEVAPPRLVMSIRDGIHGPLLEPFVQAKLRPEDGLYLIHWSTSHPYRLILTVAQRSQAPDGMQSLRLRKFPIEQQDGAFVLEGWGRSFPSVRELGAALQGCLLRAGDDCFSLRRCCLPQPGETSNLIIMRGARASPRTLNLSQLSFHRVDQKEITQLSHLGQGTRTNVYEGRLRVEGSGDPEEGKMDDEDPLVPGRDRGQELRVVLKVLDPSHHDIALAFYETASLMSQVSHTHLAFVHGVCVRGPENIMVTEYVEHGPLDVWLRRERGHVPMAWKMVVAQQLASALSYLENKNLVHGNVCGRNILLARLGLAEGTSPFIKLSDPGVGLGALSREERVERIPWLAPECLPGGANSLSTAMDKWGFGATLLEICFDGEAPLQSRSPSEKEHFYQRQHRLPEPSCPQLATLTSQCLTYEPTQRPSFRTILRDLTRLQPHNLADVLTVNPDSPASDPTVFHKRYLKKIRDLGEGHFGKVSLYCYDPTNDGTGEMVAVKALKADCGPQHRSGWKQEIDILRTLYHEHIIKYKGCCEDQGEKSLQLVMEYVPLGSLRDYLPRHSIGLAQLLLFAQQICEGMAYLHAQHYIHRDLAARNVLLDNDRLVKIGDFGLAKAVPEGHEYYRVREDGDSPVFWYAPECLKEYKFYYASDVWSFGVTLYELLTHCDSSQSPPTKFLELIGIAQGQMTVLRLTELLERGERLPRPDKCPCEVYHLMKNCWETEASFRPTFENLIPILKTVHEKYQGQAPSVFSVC
Chain of BDNF/NT-3 growth factors receptor (Homo sapiens) (Q16620 32-822 limits assumed): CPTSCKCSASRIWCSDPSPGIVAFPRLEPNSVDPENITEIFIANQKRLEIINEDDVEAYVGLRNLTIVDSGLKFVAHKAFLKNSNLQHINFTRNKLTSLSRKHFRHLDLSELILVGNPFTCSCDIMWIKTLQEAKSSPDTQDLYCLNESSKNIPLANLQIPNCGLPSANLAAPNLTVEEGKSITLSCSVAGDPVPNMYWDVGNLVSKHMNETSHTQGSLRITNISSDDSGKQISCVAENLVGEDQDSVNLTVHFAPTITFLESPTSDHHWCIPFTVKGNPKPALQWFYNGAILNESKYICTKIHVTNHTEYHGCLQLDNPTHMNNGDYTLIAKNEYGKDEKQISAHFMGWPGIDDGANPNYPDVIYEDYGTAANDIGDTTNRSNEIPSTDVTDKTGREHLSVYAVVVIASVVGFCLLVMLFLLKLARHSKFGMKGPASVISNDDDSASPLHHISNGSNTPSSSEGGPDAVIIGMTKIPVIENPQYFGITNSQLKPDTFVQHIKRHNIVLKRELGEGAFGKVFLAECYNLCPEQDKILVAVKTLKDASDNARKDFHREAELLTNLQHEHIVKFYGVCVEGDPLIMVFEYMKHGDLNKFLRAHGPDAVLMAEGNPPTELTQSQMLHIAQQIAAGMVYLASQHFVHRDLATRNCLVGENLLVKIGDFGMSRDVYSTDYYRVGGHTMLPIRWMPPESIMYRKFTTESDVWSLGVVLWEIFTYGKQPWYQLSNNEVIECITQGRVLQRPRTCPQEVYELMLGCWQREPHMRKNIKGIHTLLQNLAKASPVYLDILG
Chain of NT-3 growth factor receptor (Homo sapiens) (Q16288 32-839 limits assumed): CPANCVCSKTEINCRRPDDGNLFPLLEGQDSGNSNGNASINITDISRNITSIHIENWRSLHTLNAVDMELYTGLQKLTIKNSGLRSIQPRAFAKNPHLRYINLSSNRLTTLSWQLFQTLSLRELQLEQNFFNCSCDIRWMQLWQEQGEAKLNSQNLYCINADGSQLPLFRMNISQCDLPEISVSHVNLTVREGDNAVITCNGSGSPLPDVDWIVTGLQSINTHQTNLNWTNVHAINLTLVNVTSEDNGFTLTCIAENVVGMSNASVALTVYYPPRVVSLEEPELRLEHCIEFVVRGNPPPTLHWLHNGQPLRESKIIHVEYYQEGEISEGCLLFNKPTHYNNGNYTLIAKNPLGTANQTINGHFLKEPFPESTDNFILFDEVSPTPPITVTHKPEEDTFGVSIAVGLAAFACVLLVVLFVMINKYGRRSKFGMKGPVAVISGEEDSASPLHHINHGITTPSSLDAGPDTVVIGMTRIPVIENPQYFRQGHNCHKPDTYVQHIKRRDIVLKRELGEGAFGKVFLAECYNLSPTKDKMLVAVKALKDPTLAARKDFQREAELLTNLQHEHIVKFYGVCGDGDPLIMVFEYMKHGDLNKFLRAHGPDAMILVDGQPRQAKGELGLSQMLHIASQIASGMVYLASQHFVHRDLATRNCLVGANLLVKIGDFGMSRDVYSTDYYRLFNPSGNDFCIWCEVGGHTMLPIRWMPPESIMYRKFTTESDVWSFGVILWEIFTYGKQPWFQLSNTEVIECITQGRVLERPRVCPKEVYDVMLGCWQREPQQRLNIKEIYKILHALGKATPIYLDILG

`Fc1ccc(-c2ncn(C3CCNCC3)c2-c2ccnc(Oc3ccc(Oc4ccccc4)cc3)n2)cc1`: the inhibition – broadly, the change of the read-out against control, counted positive when it falls – was found to be 5.66% in assay [1]; 2.54% in assay [2]; 2.27% in assay [3]; 2.44% in assay [4]; 1.66% in assay [5]; 8.91% in assay [6]. In addition, the inhibition is 5.95% in [7]; -1.07% in assay [8]; 7.56% in [9]; 2.89% in [10]; 0.96% in assay [11]; 4.04% in [12]. In addition, the inhibition in [13] is 3.66%; in [14], 0.06%; in assay [15], 0.55%; in assay [16] it was 5.52%; in assay [17] it was 6.96%; in [18], 2.54%. Further, the figures for the inhibition in [19] and in assay [20] were 9.5% and 4.44%, respectively.
Consider `Nc1nccc(-c2c(-c3ccc(F)cc3)ncn2C2CCC(O)CC2)n1` (stereo not given), for which the inhibition in assay [1] is -0.08%; in assay [2], 1.41%; in assay [3], 5.91%; in [4] it was 2%; in assay [5], 11.3%; in assay [6] it was 1.58%. Besides, the inhibition in assay [7] is 19.2%; in assay [8] it was -2.03%; in assay [9] it was -0.22%; in [10] it was -2.33%; in [11] it was 22%; in assay [12], -3.41%. Further, the inhibition was 4.15% in assay [13]; -1.77% in assay [14]; -2.2% in assay [15]; -0.75% in [16]; 9.11% in assay [17]; 2.53% in assay [18]. In addition, the results for the inhibition in [19] and in assay [20] were 16.2% and 9.24%, respectively.
With `O=C1Nc2ccccc2/C1=C/Nc1ccc(-n2cncn2)cc1`, the inhibition amounted to 44.2% in [1]; 11.7% in assay [2]; 56.5% in assay [3]; 12.5% in assay [4]; 58.4% in assay [5]; 3.04% in assay [6]. Also, the inhibition is 5.07% in [7]; -4.51% in [8]; 47.9% in assay [9]; 4.13% in assay [10]; 36.3% in assay [11]; 6.72% in [12]. Moreover, the inhibition in assay [13] was 27.7%; in [14], 3.93%; in assay [15], 44.8%; in [16], 4.16%; in [17], 12.6%; in assay [18], 2.9%. In addition, the results for the inhibition in assay [19] and in assay [20] were 12.6% and 18.5%, respectively.
`FC(F)(F)c1cccc(Nc2nccc(-c3cnn4nc(-c5ccccc5)ccc34)n2)c1`: the inhibition in assay [1] is -0.33%; in [2] it was 0.37%; in assay [3] it was 3.54%; in assay [4], -0.78%; in [5], 3.9%; in [6] it was -1.01%. The inhibition was 5.95% in assay [7]; -2.57% in assay [8]; 6.07% in [9]; 0.08% in [10]; 3.33% in assay [11]; 2.71% in assay [12]. The inhibition in [13] amounted to 8.1%; in assay [14] it was 1.82%; in assay [15], 10.2%; in [16], 3.86%; in [17], 5.68%; in [18] it was 0.58%. Also, the inhibition was determined as 2.4% in assay [19] and 2.1% in assay [20].
`Cc1ccc(C(=O)NC(C)C)cc1-c1ccc(C(=O)NCC2CC2)cc1`: the inhibition is 0.4% in assay [1]; -1.41% in assay [2]; 0.73% in assay [3]; 0.1% in assay [4]; 1.79% in assay [5]; -1.45% in assay [6]. Further, the inhibition in assay [7] was -1.03%; in assay [8] it was 1.94%; in assay [9], -5.81%; in [10] it was -3.2%; in [11] it was -2.53%; in assay [12] it was -0.47%. Besides, the inhibition in assay [13] is 2.24%; in assay [14], -0.96%; in [15] it was 1.27%; in assay [16], -2.21%; in assay [17], -5.65%; in assay [18], -0.39%. Moreover, the results for the inhibition in assay [19] and in assay [20] were 1.59% and -2.82%, respectively.
